IL-1B inflam inh: inflammasome signaling inhibition, IL-1 beta readout. 360,000 tested, 4.7% active. THP-1 LPS/ATP IL-1B secretion, AlphaLISA, 16 h; active compounds read low. activity change, % at 57.5 µM. AID 743279; in the data active = activity change below about -50%; inconclusive = mostly about -30% to -49%
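THP-1 cells pretreated 1 hr with compounds (up to 57.5 uM final), then stimulated with LPS (250 ng/mL final) plus ATP (1.25 mM final); secreted IL-1B measured by AlphaLISA after 16 hr, decreased signal indicating inhibition.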
ELG1 repair inh: inhibitors of ELG1-dependent DNA repair in HEK293T cells | 330,000 tested, 2.3% active | HEK293T ELG1-luciferase reporter, luminescence, 16 h; DNA damage induced by 5-fluorouridine | Potency, µM (series often up to 46.1 µM), actives largely listed as inhibitors; note: nearly all actives have a fitted effect of over 55% in size
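Quantitative HTS, concentration-response format. 2,000 cells/well co-treated with 5-fluorouridine and compound, 16 hr in 5% CO2 at 37 °C; ONE-Glo luminescence read after 30 min.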
DT40 TDP1 no CPT: qHTS for Inhibitors of human tyrosyl-DNA phosphodiesterase 1 (TDP1): qHTS in cells in absence of CPT. Potency, µM (doses to about 46.2 µM), hits mostly inhibitors. DT40 Tdp1-/- hTDP1 cells, no CPT, ATP luminescence, 48 h. 420,000 tested, 15% active; note: nearly all actives have a fitted effect of over 55% in size
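Cells were dispensed at 400 per well, compounds added by pin tool, plates incubated ≥48 hr at 37 °C, then CellTiter-Glo added for 30 min at room temperature before luminescence reading. Line: DT40 Tdp1-/- complemented with hTDP1; camptothecin omitted.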
HT1080NT lethal: kills 2HG-producing HT-1080-NT fibrosarcoma cells; HT-1080-NT fibrosarcoma viability, CellTiter-Glo ATP luminescence, 48 h; Potency, µM (titrated, usually from 46.1 µM), usual class: cytotoxic; 360,000 tested, 1.6% active; AID 686970;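 note: NT is the 2HG producing partner of a matched IDH1 knockdown line; nearly all actives have a fitted effect of over 55% in size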
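HT-1080-NT fibrosarcoma cells (2HG-overproducing), 750 cells/well in RPMI with 5% FBS, dosed after 2 h and incubated 48 h at 37C. CellTiter-Glo luminescence normalized to DMSO and no-cell wells; concentration-response curves fitted and classed.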
HT1080 IDH1KD tx: toxicity to HT-1080 IDH1 knockdown cells (counter line). HT-1080 IDH1 knockdown viability, ATP luminescence, 48 h. Potency, µM (titrated, usually from 46.1 µM), most hits filed as cytotoxic. AID 686971. 360,000 tested, 2% active
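Assay cells: HT-1080 with IDH1 knockdown, 750 per well, RPMI/5% FBS. Exposure: 48 h at 37 °C following 2 h pre-incubation. Read: CellTiter-Glo luminescence; fitted concentration-response, curve class assigned.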
TDP1 cell CPT: growth inhibition of DT40 Tdp1-/-;hTDP1 cells with camptothecin (screen for TDP1 inhibitors) | chicken DT40 Tdp1-/-;hTDP1 cells + 20 nM CPT, ATP luminescence, 48 h | AID 686979 | Potency, µM (doses to about 46.2 µM), hits mostly inhibitors | 420,000 tested, 12% active; note: nearly all actives have a fitted effect of over 55% in size
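Chicken DT40 Tdp1-/- cells stably complemented with human TDP1 were seeded at 400 cells/well in medium containing 20 nM camptothecin, exposed to pin-transferred compounds, and grown at 37 °C for at least 48 hr. Viability was read as ATP luminescence.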
Hits are given with their value; [ ] = another dose, or the depositor's remark. This is a sample that favours compounds with a hit; in the whole collection about 19% have one here. Unless noted, calls come from the whole dose curve; as a rule, active = well fitted curve in the direction sought with a large enough effect; inconclusive = small, poorly fitted or top-dose-only effect, or another doubt; inactive = no such curve, though single readings can be large; an effect the other way counts as inactive or inconclusive.

O=C1S/C(=C\c2ccc(O)c([N+](=O)[O-])c2)C(=O)N1Cc1cccc([N+](=O)[O-])c1 was read as IL-1B inflam inh inactive, ELG1 repair inh inconclusive, DT40 TDP1 no CPT inactive, HT1080NT lethal inactive, HT1080 IDH1KD tx inactive and TDP1 cell CPT inconclusive.
`COc1ccc([C@H]2C[C@H](O)[C@@H](n3cc(-c4ccc(F)cc4)nn3)CN2C(=O)C2CCCCC2)cc1` gave IL-1B inflam inh inactive, DT40 TDP1 no CPT inactive, HT1080NT lethal inactive, HT1080 IDH1KD tx inactive and TDP1 cell CPT inactive.
`C/C(=C\c1ccco1)CN1CCOc2ccc(CN3CCC(Oc4cccnc4)CC3)cc2C1` gave DT40 TDP1 no CPT inactive and TDP1 cell CPT inactive[9.04 µM].
Cc1nc(NC(=O)c2cc3ccccc3o2)ccc1Br was read as IL-1B inflam inh inactive, ELG1 repair inh inconclusive, DT40 TDP1 no CPT inactive, HT1080NT lethal inactive, HT1080 IDH1KD tx inactive and TDP1 cell CPT inconclusive.
`CCOC(=O)C1CCCN(Cc2nc(N)nc(Nc3ccc(OC)cc3)n2)C1` (centres undefined) gave IL-1B inflam inh inactive, ELG1 repair inh inconclusive, DT40 TDP1 no CPT inconclusive, HT1080NT lethal inactive, HT1080 IDH1KD tx inactive and TDP1 cell CPT 29.1µM.
Screening COc1ccc(CCNC(=O)c2cc(=O)c3cc(C)ccc3o2)cc1 returned IL-1B inflam inh inactive, ELG1 repair inh inactive, DT40 TDP1 no CPT 13µM, HT1080NT lethal inactive, HT1080 IDH1KD tx inactive and TDP1 cell CPT 23µM.
Screening O=C(NCCCN1CCCC1=O)C1CCN(S(=O)(=O)c2c(Cl)cccc2Cl)CC1 returned IL-1B inflam inh inactive, ELG1 repair inh inactive, DT40 TDP1 no CPT inactive, HT1080NT lethal inactive, HT1080 IDH1KD tx inactive and TDP1 cell CPT inactive.
Screening Clc1ccc(C2=CSC3=NCCN23)c(Cl)c1 returned IL-1B inflam inh -51, DT40 TDP1 no CPT inactive, HT1080NT lethal inactive, HT1080 IDH1KD tx inactive and TDP1 cell CPT inactive.
COc1cc(Cl)c(C)cc1Nc1nc2ccccc2c2nnc(C)n12 was read as DT40 TDP1 no CPT inactive and TDP1 cell CPT inactive.
CC(NS(=O)(=O)c1ccc(OCC(=O)NCc2ccccn2)cc1)c1ccccc1 (centres undefined) was read as IL-1B inflam inh inactive, ELG1 repair inh inactive, DT40 TDP1 no CPT inactive, HT1080NT lethal inactive, HT1080 IDH1KD tx inactive and TDP1 cell CPT inconclusive.
For O=C(CCNC(=O)c1ccco1)Nc1ccc(Cl)cc1F the results were IL-1B inflam inh inactive, ELG1 repair inh inactive, DT40 TDP1 no CPT inactive, HT1080NT lethal inactive, HT1080 IDH1KD tx inactive and TDP1 cell CPT inactive.
Screening O=C(c1ccco1)N1CCN(C(=O)C23CC4CC(CC(C4)C2)C3)CC1 returned IL-1B inflam inh inactive, ELG1 repair inh inactive, DT40 TDP1 no CPT inconclusive, HT1080NT lethal inactive, HT1080 IDH1KD tx inactive and TDP1 cell CPT inconclusive.
For CCC1(C)OCC(Cn2c3ccccc3c3ccccc32)O1 (centres undefined) the results were ELG1 repair inh inactive.
Screening O=C(CCc1ccncc1)N1CCCC(Nc2ccc(F)c(F)c2)C1 (centres undefined) returned IL-1B inflam inh inactive, ELG1 repair inh inactive, DT40 TDP1 no CPT inconclusive, HT1080NT lethal inactive, HT1080 IDH1KD tx inactive and TDP1 cell CPT inactive.
Cc1ccccc1-c1ccc2ncnc(NC3CC3)c2c1 was read as DT40 TDP1 no CPT inconclusive and TDP1 cell CPT 16µM.
`O=C(NCc1ccco1)/C(=C/C=C\c1ccccc1)NC(=O)c1ccc(Br)o1` gave IL-1B inflam inh inactive, ELG1 repair inh inconclusive, DT40 TDP1 no CPT inconclusive, HT1080NT lethal inactive, HT1080 IDH1KD tx inconclusive and TDP1 cell CPT 16µM.
Screening O=C(c1ccc2c(=O)n3c(nc2c1)CCCCC3)N1CCN(c2ccc(Cl)cc2)CC1 returned IL-1B inflam inh inconclusive, ELG1 repair inh inconclusive, DT40 TDP1 no CPT 18µM, HT1080NT lethal inactive, HT1080 IDH1KD tx inactive and TDP1 cell CPT 23µM.
CCOc1ccc(CNC(=O)CCc2c(C)nn(-c3ccc(N4CCOCC4)nn3)c2C)cc1 was read as DT40 TDP1 no CPT inactive and TDP1 cell CPT inactive.
Screening O=C(C1CCN(S(=O)(=O)c2ccccc2)CC1)N1CCN(c2ccccc2)CC1 returned IL-1B inflam inh inactive, ELG1 repair inh inactive, DT40 TDP1 no CPT 21µM, HT1080NT lethal inconclusive, HT1080 IDH1KD tx inactive and TDP1 cell CPT inconclusive.
For COc1ccccc1C(=O)COC(=O)c1cc([N+](=O)[O-])ccc1N1CCOCC1 the results were IL-1B inflam inh inconclusive, ELG1 repair inh inconclusive, DT40 TDP1 no CPT inconclusive, HT1080NT lethal inactive, HT1080 IDH1KD tx inactive and TDP1 cell CPT inconclusive.
For CCCc1nn(C)c2c(=O)[nH]c(-c3cc(S(=O)(=O)Nc4ccc(NC(C)=O)cc4)ccc3OCC)nc12 the results were IL-1B inflam inh inconclusive, ELG1 repair inh inconclusive, DT40 TDP1 no CPT inconclusive, HT1080NT lethal inactive, HT1080 IDH1KD tx inactive and TDP1 cell CPT 10.3µM.
`N#C/C(=C\C=C\c1ccccc1)c1nc(-c2ccc3c(c2)OCO3)cs1` gave IL-1B inflam inh inactive, ELG1 repair inh inactive, DT40 TDP1 no CPT inactive, HT1080NT lethal inactive, HT1080 IDH1KD tx inactive and TDP1 cell CPT inactive.
`CC(=O)c1cccc(NC(=O)c2ccc(N(Cc3ccccc3C)S(C)(=O)=O)cc2)c1` gave IL-1B inflam inh inactive, ELG1 repair inh 25.9µM, DT40 TDP1 no CPT inconclusive, HT1080NT lethal inactive, HT1080 IDH1KD tx inactive and TDP1 cell CPT inconclusive.
`COc1cc2c(cc1NC(=O)c1cc(-c3ccncc3)nc3ccccc13)oc1ccccc12` gave IL-1B inflam inh inactive, ELG1 repair inh inactive, DT40 TDP1 no CPT inconclusive, HT1080NT lethal inactive, HT1080 IDH1KD tx inactive and TDP1 cell CPT 21µM.
CCc1ccccc1NC(=O)CSc1ncc2c(n1)-c1ccccc1N(Cc1ccc(C)cc1)S2(=O)=O was read as DT40 TDP1 no CPT inactive and TDP1 cell CPT inactive.
For Cc1sc2ncnc(SCC(=O)c3ccc4c(c3)OCCO4)c2c1-c1ccccc1 the results were IL-1B inflam inh inactive, ELG1 repair inh 10µM, DT40 TDP1 no CPT 9.2µM, HT1080NT lethal inactive, HT1080 IDH1KD tx inactive and TDP1 cell CPT 6.5µM.
Screening Cc1ccc2cc(CN(Cc3ccco3)Cc3nnnn3Cc3ccco3)c(=O)[nH]c2c1 returned DT40 TDP1 no CPT 11.2µM and TDP1 cell CPT inconclusive.
Screening COc1ccc(N2CCN(c3ncnc4sc(C(=O)NCC5CCCO5)c(C)c34)CC2)cc1 (centres undefined) returned IL-1B inflam inh inactive, ELG1 repair inh inconclusive, DT40 TDP1 no CPT 23µM, HT1080NT lethal inactive, HT1080 IDH1KD tx inactive and TDP1 cell CPT inconclusive.
O=Nc1c(O)n(Cc2ccc(Cl)cc2)c2ccccc12 was read as IL-1B inflam inh -88, ELG1 repair inh inactive, DT40 TDP1 no CPT inactive, HT1080NT lethal inconclusive, HT1080 IDH1KD tx inconclusive and TDP1 cell CPT inactive.
`Cc1cnc(NC(=O)c2nn(C)cc2[N+](=O)[O-])s1` gave IL-1B inflam inh -93.9, ELG1 repair inh inactive, DT40 TDP1 no CPT inactive, HT1080NT lethal inconclusive, HT1080 IDH1KD tx inconclusive and TDP1 cell CPT inactive.
